AMA1 RON2 block: qHTS for Inhibitors of AMA1-RON; Towards Development of Antimalarial Drug Lead: Primary Screen; AlphaScreen AMA1-biotinylated RON2 peptide binding; Potency, µM (series often up to 58.2 µM), for the others: at the top dose activity change, negative = inhibition, most hits filed as inhibitors; 360,000 tested, 0.2% active; AID 720542, 2013;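 also: 0% = vehicle wells and -100% = peptide control; nearly all actives have a fitted effect of over 45% in size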
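AMA1 (3D7) with his tag at 25 nM final met compounds first, then biotinylated RON2 peptide at 25 nM; detection used donor plus acceptor beads, 10 µg/mL apiece, read by AlphaScreen after 30 min at room temperature.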
LASV entry inh: qHTS for Inhibitors of binding or entry into cells for Lassa Virus; Lassa virus pseudotype entry inhibition, cell reporter; Potency, µM (titrated, usually from 37.9 µM), inactives show top-dose activity change, negative = inhibition, usual class: inhibitors; 300,000 tested, 1.2% active; AID 540256, 2011; calls by dose curve; tested in HEK293 cells; also: nearly all actives have a fitted effect of over 50% in size
AmpC detergent: qHTS Inhibitors of AmpC Beta-Lactamase (assay with detergent) | P00811 | AmpC hydrolysis of nitrocefin, absorbance 480 nm, 0.01% Triton | Potency, µM (highest dose often 114 µM), without a hit: top-dose activity change, negative = inhibition, hits mostly inhibitors | 370,000 tested, 0.041% active;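 also: 0% = no-compound wells and -100% = no-enzyme wells; nearly all actives have a fitted effect of over 25% in size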
Target sequence (P00811 whole entry, looked up): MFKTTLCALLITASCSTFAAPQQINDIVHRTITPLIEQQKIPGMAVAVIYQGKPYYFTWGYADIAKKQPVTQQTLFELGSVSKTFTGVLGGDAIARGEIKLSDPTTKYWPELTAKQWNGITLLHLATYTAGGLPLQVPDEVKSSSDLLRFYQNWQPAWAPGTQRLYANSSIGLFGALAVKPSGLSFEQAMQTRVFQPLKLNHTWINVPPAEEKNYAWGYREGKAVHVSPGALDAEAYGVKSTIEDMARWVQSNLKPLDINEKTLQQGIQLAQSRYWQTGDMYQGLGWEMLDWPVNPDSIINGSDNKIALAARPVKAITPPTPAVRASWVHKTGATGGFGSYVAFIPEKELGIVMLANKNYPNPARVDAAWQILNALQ
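20 mM phosphate pH 7.0 + 0.01% (detergent screen) or 0.0001% Triton X-100; 5.3 nM AmpC reagent; cpd preinc 15 min RT; nitrocefin (800 uM stock) to start; A480 q20 s × 4 min; Activity was normalised to no-enzyme and no-compound control wells.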
MARV entry inh: qHTS for inhibitors of binding or entry into cells for Marburg Virus | Potency, µM (series often up to 37.8 µM), inactives show at the highest dose activity change, negative = inhibition, most hits filed as inhibitors | 300,000 tested, 1.8% active | AID 540276, 2011 | Marburg virus pseudotyped entry inhibition, cell reporter; calls by dose curve; tested in HEK293 cells
AmpC inh no detg: qHTS Inhibitors of AmpC Beta-Lactamase (assay without detergent); P00811; AmpC nitrocefin hydrolysis, absorbance 480 nm, 0.0001% Triton; Potency, µM (titrated, usually from 57.1 µM), for inactives: at the top dose activity change, negative = inhibition, usual class: inhibitors; 330,000 tested, 0.52% active; AID 485341, 2010;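 also: plate controls were no compound for no effect and no enzyme for full effect; nearly all actives have a fitted effect of over 20% in size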
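AmpC (5.3 nM in the dispensed reagent) in 20 mM phosphate pH 7.0 with 0.01% (detergent screen) or 0.0001% Triton X-100 was preincubated with compounds for 15 min at room temperature. Nitrocefin was then added from an 800 uM solution, and hydrolysis was followed at 480 nm.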
* hit, by the source's call; [ ] = remark or other dose. Most compounds without a hit are left out; they make up all but 2.3% or so of the library. Unless noted, calls follow the shape of the dose curve; as a rule, active = well fitted curve in the direction sought with a large enough effect; inconclusive = small, poorly fitted or top-dose-only effect, or another doubt; inactive = no such curve, though single readings can be large; an effect the other way counts as inactive or inconclusive. Unless noted, % is scaled to controls: 0 for no effect and ±100 for the full control effect; potency is read from the fitted curve at half-maximal effect.

What do the screens show for `COc1ccc(Nc2nc(-c3ccccc3O)nc3ccccc23)cc1`?
AMA1 RON2 block: -16%; LASV entry inh: -21%; AmpC detergent: 0%; MARV entry inh: inconclusive; AmpC inh no detg: 2µM*

What do the screens show for `COc1cc2c(cc1/C=C/[N+](=O)[O-])OCO2`?
AMA1 RON2 block: -8%; LASV entry inh: inconclusive; AmpC detergent: 1%; MARV entry inh: inconclusive; AmpC inh no detg: -15%

Results for CN(C)c1ccc(C=c2c3ccccc3n3c2c2ccccc2[n+]3C)cc1 ?
AMA1 RON2 block: inconclusive; LASV entry inh: 7.1µM*; MARV entry inh: inconclusive

How did Cn1c(=O)c2c(-c3ccccc3Cl)n(-c3cc(Cl)ccc3O)cc2n(C)c1=O do in these assays?
LASV entry inh: inconclusive; AmpC detergent: -2%; MARV entry inh: inconclusive

How did Cc1ccc(-c2onc(C)c2C)cc1S(=O)(=O)NCc1cccs1 do in these assays?
LASV entry inh: -7%[46.1 µM]; AmpC detergent: -11%

How did O=S(=O)(NC[C@@H]1CCC[C@H](CNS(=O)(=O)c2c(F)cccc2F)C1)c1ccc2c(c1)OCCO2 do in these assays?
AmpC detergent: -7%; AmpC inh no detg: -24%

What do the screens show for `Cc1ccc2cc(CN(CC3CCCO3)C(=S)NCc3ccco3)c(=O)[nH]c2c1C` (stereo not given)?
AMA1 RON2 block: 13%; LASV entry inh: 5.8µM*; AmpC detergent: 0%; MARV entry inh: 0.63µM*; AmpC inh no detg: 105%

How did Cc1cc(C2=NNC(=NC3CC3)SC2)c(C)n1-c1ccccc1F do in these assays?
AMA1 RON2 block: 20%; LASV entry inh: 0.13µM*; AmpC detergent: 3%; MARV entry inh: 0.13µM*; AmpC inh no detg: -27%

How did Cc1ccccc1NC(=O)C1CC(=O)N(c2ccc3c4c(cccc24)CC3)C1 (stereo not given) do in these assays?
AMA1 RON2 block: -2%; LASV entry inh: -4%; AmpC detergent: 0%; MARV entry inh: -10%; AmpC inh no detg: 92%

Results for COc1ccc([C@]23Cc4c(ccc5ccccc45)[C@H](O2)C2=C(CCCC2=O)O3)cc1 ?
MARV entry inh: -21%[14.2 µM]

What do the screens show for `Cc1ccc(NC(=O)c2ccc(F)cc2)cc1S(=O)(=O)N1CCCCCC1`?
AMA1 RON2 block: -4%; LASV entry inh: inconclusive; AmpC detergent: 5%; MARV entry inh: 7.9µM*; AmpC inh no detg: -39%

What do the screens show for `COc1ccc(N=C2NN=C(c3ccc4c(c3)OCCO4)CS2)cc1`?
AMA1 RON2 block: -26%; LASV entry inh: -13%; AmpC detergent: -14%; MARV entry inh: 1%; AmpC inh no detg: -40%

Results for O=S(=O)(c1ccc(Cl)c(NC(=S)N/N=C/c2c(F)cccc2F)c1)N1CCOCC1 ?
AMA1 RON2 block: 36%; LASV entry inh: -6%[46.1 µM]; AmpC detergent: -7%; MARV entry inh: inconclusive; AmpC inh no detg: -39%

Results for OCCN1CCN(CCCN2c3ccccc3Sc3ccc(Cl)cc32)CC1 ?
AMA1 RON2 block: inconclusive; LASV entry inh: 15µM*; AmpC detergent: -7%; MARV entry inh: 5µM*; AmpC inh no detg: 241%

What do the screens show for `CCOc1ccc(C(=O)N/N=C/c2ccccc2[N+](=O)[O-])cc1`?
AMA1 RON2 block: -9%; LASV entry inh: inconclusive; AmpC detergent: -13%; MARV entry inh: 12µM*; AmpC inh no detg: -11%

How did Cc1cccc(N=Nc2ccc(N(C)C)cc2)c1 do in these assays?
AMA1 RON2 block: 16µM*; LASV entry inh: inconclusive; AmpC detergent: 0%; MARV entry inh: inconclusive; AmpC inh no detg: -28%

Results for CCOC(=O)C1=C(NC(=S)NC(=O)c2ccccc2)c2ccccc2CC1C(C)C (stereo not given) ?
AMA1 RON2 block: 52%; LASV entry inh: 0.89µM*; AmpC detergent: 1%; MARV entry inh: 0.79µM*; AmpC inh no detg: -28%

Results for COc1cc2nc(N3CCN(C(=O)OCc4ccccc4)[C@H](C(=O)NC(C)(C)C)C3)nc(N)c2cc1OC ?
AMA1 RON2 block: -2%; AmpC detergent: 0%; MARV entry inh: inconclusive; AmpC inh no detg: 60%

How did c1ccc2c(c1)-c1cccc3cncc-2c13 do in these assays?
AMA1 RON2 block: 88%; LASV entry inh: 26%; MARV entry inh: -7%

Results for CCOC(=O)/C(=N/Nc1ccccc1OC)N1CCCc2ccccc21 ?
AMA1 RON2 block: -16%; LASV entry inh: -18%[46.1 µM]; AmpC detergent: 4%; MARV entry inh: inconclusive; AmpC inh no detg: -14%

How did O=C1NCN(c2ccccc2)C12CCNCC2 do in these assays?
AMA1 RON2 block: -9%; LASV entry inh: 0%; AmpC detergent: -10%; MARV entry inh: 0%; AmpC inh no detg: 42%

What do the screens show for `CN(C)c1cc[n+](CC(=O)Nc2ccc(Oc3ccccc3)cc2)cc1`?
AMA1 RON2 block: -2%; LASV entry inh: inconclusive; AmpC detergent: 6%; MARV entry inh: 9.2µM*; AmpC inh no detg: 38%

How did Cc1cccc(CS(=O)(=O)c2ncc(Cl)c(C(=O)NCc3ccccc3)n2)c1 do in these assays?
AMA1 RON2 block: 0%; LASV entry inh: inconclusive; AmpC detergent: 0%; MARV entry inh: 4.5µM*; AmpC inh no detg: -28%

Results for O=C(NC1CCN(Cc2ccccc2)CC1)c1ccc2c(c1)[nH]c(=O)n2Cc1ccc(F)cc1 ?
AMA1 RON2 block: 2%; LASV entry inh: inconclusive; AmpC detergent: -1%; MARV entry inh: 2.8µM*; AmpC inh no detg: -13%

Results for O[C@]1(c2ccc(F)cc2)CCNC1 ?
MARV entry inh: -7%

What do the screens show for `CCc1cccc(C)c1NC(=O)Cn1c(NCCO)nc2ccccc21`?
AMA1 RON2 block: -8%; LASV entry inh: 2%; AmpC detergent: -4%; MARV entry inh: 0%; AmpC inh no detg: -26%

What do the screens show for `O=C(NCc1ccccc1)c1ccc(S(=O)(=O)N2CCCc3ccccc32)cc1`?
AMA1 RON2 block: -1%; LASV entry inh: inconclusive; AmpC detergent: -5%; MARV entry inh: inconclusive; AmpC inh no detg: -29%

How did CCC(=NCc1ccco1)c1c(O)n(C2CCCCC2)c(=O)[nH]c1=O do in these assays?
AMA1 RON2 block: -6%; LASV entry inh: 3.7µM*; AmpC detergent: -12%; MARV entry inh: -2%; AmpC inh no detg: -13%

Results for COc1cc(/C=C(/C#N)c2ccc(F)cc2)ccc1Oc1ccc([N+](=O)[O-])cn1 ?
AMA1 RON2 block: -26%; LASV entry inh: inconclusive; AmpC detergent: -19%; MARV entry inh: inconclusive; AmpC inh no detg: 28µM*

What do the screens show for `Cc1nn(Cc2ccc(C(=O)Nc3ccccc3C(F)(F)F)o2)c(C)c1Br`?
AMA1 RON2 block: -7%; LASV entry inh: inconclusive; AmpC detergent: inconclusive; MARV entry inh: inconclusive; AmpC inh no detg: 143%

Results for CN(C)c1ccc(C=C2C(=O)NC(=O)NC2=O)cc1 ?
AMA1 RON2 block: -2%; LASV entry inh: -25%[46.1 µM]; MARV entry inh: 3%[46.1 µM]

Bioassay records from PubChem BioAssay.
